One assay has as its target P2RX3. Put plainly: pooled miR-30 sensor sort-seq; sequence = guide strand. The conditions noted are these: shRNA.
As for TTCACAACCACCGACTTGGTGG, the sensor-assay potency score (higher = more potent) was -0.566.

On to TTGAACTTGCCAGCATTCCCGT, for which the sensor-assay potency score (higher = more potent) is -1.02.

Sequence TTGATGATCCCGATGGTCCAGC registered a sensor-assay potency score (higher = more potent) of -0.677.

Sequence TTGAGCAGGATGATGTCACAGA registered a sensor-assay potency score (higher = more potent) of 0.136.

On to TCAGTAACAATCATCTTGGTGA, for which the sensor-assay potency score (higher = more potent) stood at 0.681.

TTCACCTTGGTTACCACCGAGG: the sensor-assay potency score (higher = more potent) was -0.997.

For the next assay, the target named is P2RY12. The description is as above. The following applies: shRNA.
With TAAAGTTTGATTTACTCCGGAT, the sensor-assay potency score (higher = more potent) is -0.511.

Sequence TAATATTTTTACTTAGCGCTTT had a sensor-assay potency score (higher = more potent) of 0.117.

Consider TTCACATTCTTGTCTCTCGGCT, for which the sensor-assay potency score (higher = more potent) was -0.666.

In the case of TTAACTTAGTTGCTTCTTCGTC, the sensor-assay potency score (higher = more potent) is -0.236.

Sequence TTTCATGCCAGACTAGACCGAA yielded a sensor-assay potency score (higher = more potent) of -0.342.

TTCTTGTCTCTCGGCTGCCTGT came in with a sensor-assay potency score (higher = more potent) of -1.33.

TTAACCACAGAGTGCTCTCTTT showed a sensor-assay potency score (higher = more potent) of -0.668.

For the sequence TTATTAACTTAGTTGCTTCTTC, the sensor-assay potency score (higher = more potent) was 0.717.

For the sequence ATTTGGGTCACCACCATCCTGT, the sensor-assay potency score (higher = more potent) was -0.843.

TTATTATTAACTTAGTTGCTTC showed a sensor-assay potency score (higher = more potent) of -0.642.

The sequence TTGACGTTCACCTTTTTCCTGG displayed a sensor-assay potency score (higher = more potent) of 0.386.

TAATTTACTATTTCATGCCAGA yielded a sensor-assay potency score (higher = more potent) of -0.703.

A further assay deals with P2RY4. The description is as above. The following applies: shRNA.
Regarding AAGACGACTGTGCAGAGCCTGG, the sensor-assay potency score (higher = more potent) is -1.35.

Take TAGCGGTGCACGCTGATGCAGG: the sensor-assay potency score (higher = more potent) was -1.24.

AGTAGAGCAGCTACTGTCCTGG returned a sensor-assay potency score (higher = more potent) of -1.37.

Consider TTGACAATGTTCAGTACTCGGC, for which the sensor-assay potency score (higher = more potent) was -0.264.

In the case of TAGAGCAGCTACTGTCCTGGGG, the sensor-assay potency score (higher = more potent) was determined as 0.0671.

Sequence TAGGAGTAGAGCAGCTACTGTC gave a sensor-assay potency score (higher = more potent) of -0.823.

Sequence TTCCAATAGAAAAGAAAGCGGA showed a sensor-assay potency score (higher = more potent) of -0.289.

Turning to TAGCAAACAAGAGTGACCAGGC, the sensor-assay potency score (higher = more potent) worked out at 0.861.

ATAGCAAACAAGAGTGACCAGG returned a sensor-assay potency score (higher = more potent) of -0.888.

As to TGAACTTGAAATCCTCATCAAA, the sensor-assay potency score (higher = more potent) was -1.05.

TTGAAATCCTCATCAAACCAAC: the sensor-assay potency score (higher = more potent) is -1.03.

Turning to TAGAGCACAGGATCCAGGCAGC, the sensor-assay potency score (higher = more potent) was -0.928.

In another assay the target is P2RY6. The description is as above. The conditions noted are these: shRNA.
In turn, TTTCTGTAGGAGCTCATGTGGT came in with a sensor-assay potency score (higher = more potent) of -1.02.

As to TTCTGTAGGAGCTCATGTGGTC, the sensor-assay potency score (higher = more potent) is -0.257.

TTTTGTGAGCACCTTAATGTGG returned a sensor-assay potency score (higher = more potent) of -0.636.

The sequence ATAGTTGTAGATGAGCAGGGGC came in with a sensor-assay potency score (higher = more potent) of 0.421.

Sequence AGTTGCTTGAAGTTCTCGCGGT showed a sensor-assay potency score (higher = more potent) of -0.308.

On to TAGCGCTGGAAGCTGATGCAGG, for which the sensor-assay potency score (higher = more potent) is -0.775.

TTGGTGAGCTTCTGGGTCCTGT had a sensor-assay potency score (higher = more potent) of -0.191.

Take TTCTCGCGGTAGACACAGGTGG: the sensor-assay potency score (higher = more potent) was -0.894.

Sequence TTTAGGGTGTACACGGCCGTGC had a sensor-assay potency score (higher = more potent) of -0.557.

TCGCGGTAGACACAGGTGGTGG returned a sensor-assay potency score (higher = more potent) of -1.81.

Values taken from the OligoGym collection.
Also: reference of the scale not given here.
